From PubChem
GRIN3A LBD mod: modulators (binders) of human NR3A ligand-binding domain. NR3A LBD differential scanning fluorimetry, Tm shift; 0% = protein alone, 100% = glycine-bound protein. Tm shift relative to glycine control, % at 25 µM. hit rate 2.5% among 340,000. AID 1259313;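 active means melting temperature shift of at least 10% of the positive control shift, at one fixed dose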
KLK7 zymogen act: proKLK7 (human) activation, primary screen. purified proKLK7, EDANS-DABCYL substrate fluorescence; 100% is mature enzyme control, 0% vehicle. P49862. activation, % at 7 µM. hit rate 0.9% among 370,000;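 active means activation above the mean of all tested compounds plus 3 SD, computed per campaign excluding outliers beyond control limits, cut at about 13% in these data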
FAS TE block: blocks the thioesterase domain of human fatty acid synthase; inhibition, % at 15 µM; AID 602261; P49327; hit rate 0.67% among 360,000; recombinant FAS-TE, OMFH fluorogenic substrate, fluorescence endpoint;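 active means compounds whose normalised, plate-corrected inhibition of enzyme fluorescence in the single-dose primary screen is 50% or more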;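 further: 0% = DMSO with enzyme and 100% = substrate without enzyme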
ADAM17 inh: inhibitors of human ADAM17; P78536; recombinant ADAM17, EDANS/DABCYL FRET peptide cleavage; inhibition, % at 6.95 µM; hit rate 0.83% among 370,000;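 active means inhibition above the mean of compounds lying between control limits plus 3 SD, set per campaign, cut at about 8.5% in these data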;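 further: 0% = DMSO-only wells as the low control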
ADAM10 inh: inhibits human ADAM10. O14672. recombinant ADAM10, EDANS/DABCYL FRET peptide cleavage, 3 h. inhibition, % at 7 µM. hit rate 0.62% among 370,000. AID 720582;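 active means inhibition above a per-campaign cutoff equal to the mean of compounds falling between control-based bounds plus 3 SD, cut at about 20% in these data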;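 further: 0% = DMSO wells while the 100% control is not disclosed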
FAS-TE conf: confirmation of human fatty acid synthase thioesterase inhibitors; recombinant FAS-TE, OMFH fluorogenic substrate, fluorescence; shares compounds with FAS TE block; hit rate 45% among 2,300; inhibition, % at 15 µM;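 active means compounds inhibiting the enzyme by at least 50% at 15 µM in any one of the replicates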;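 further: 0% = enzyme with DMSO only and 100% = wells lacking enzyme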
An asterisk follows results filed as active; · = no result given. A selection: hits, their analogues and other compounds. The true share with any hit is near 4.6%.

SMILES	GRIN3A LBD mod	KLK7 zymogen act	FAS TE block	ADAM17 inh	ADAM10 inh	FAS-TE conf
C/C(=N\O)c1ccc(N2C(=O)C3CC=C(Cl)CC3C2=O)cc1 (stereo unspecified)	2	0	-9	-1	0	·
CC(=O)NCCNc1nc2c(-c3cccc(C)c3)nnn2c2ccccc12	-3	-6	2	-13	-24	·
Cc1ccc(/C=C/c2ccc(=O)n(Cc3ccc(F)cc3)n2)cc1	-8	-7	50*	-22	-65	39*
O=[N+]([O-])c1ccc(Sc2nc3ccccc3o2)c([N+](=O)[O-])c1	1	0	50*	-3	8	49*
CCc1ccccc1NC(=O)CN1CCN(C(=O)CN2C(=O)NC3(CCCC3)C2=O)CC1	0	0	-7	-4	-14	·
COc1ccc(S[C@]2(C(=O)NCCc3ccccc3)CC(=O)N[C@@H]2c2ccc(OC)cc2)cc1	·	1	·	7	9	·
C[C@H](CO)N1C[C@H](C)[C@@H](CN(C)Cc2ccc(Cl)c(Cl)c2)Oc2c(NS(=O)(=O)c3ccc(F)cc3)cccc2C1=O	-12	0	54*	3	10	58*
CC(=O)c1cc(C#N)c(SCCC(C)C)nc1C	1	·	56*	·	·	48
COc1ccc2cc3cc(C(=O)N4CC(C)CC(C)C4)oc3nc2c1 (stereo unspecified)	0	·	69*	·	·	75*
CC(COc1ccc(C(F)(F)F)cc1)CN1CCC(C(O)(c2ccccc2)c2ccccc2)CC1 (stereo unspecified)	·	0	·	4	8	·
CCN(CC)S(=O)(=O)c1ccc2oc(C(=O)N3CCc4ccccc4C3)c(C)c2c1	-1	·	38	·	·	·
Cc1ccc(NC(=O)CSc2nc3nn(-c4ccccc4)c(=O)c-3c3n2CCCCC3)cc1F	4	0	74*	1	-7	31
O=C(CCc1nc(-c2ccccc2F)no1)NCCc1ccccc1F	·	-1	·	1	-6	·
O=C1NC(Cc2ccccc2)c2nc3ccc(F)cc3c(=O)n2-c2cc3ccccc3cc21 (stereo unspecified)	·	-2	80*	1	5	29
O=C(c1ccc(F)c(F)c1)N1CCC(Oc2cccnc2)CC1	·	1	·	-1	12	·
COC(=O)c1cc2c(c3c4cc(OC)ccc4n(C(=O)c4ccccc4)c13)C(=O)N(C1CCCCC1)C2	·	-1	·	-15	-41	·
CC1CCN(C(=O)c2ccc3c(Cl)c4c(nc3c2)CCCC4)CC1	-3	0	71*	-1	-2	78*
Cc1nc(N2CCN(S(=O)(=O)c3ccccc3C#N)CC2)c2c(-c3ccccc3)csc2n1	-14	0	83*	-2	-7	39
COc1ccc(CNC(=O)OC2CC3CC2[C@H]2CCCCN2C3)cc1 (stereo partly specified)	·	0	·	-2	-2	·
CCCCOCCCNC(=O)C[C@H]1C(=O)N(Cc2ccc(OC)cc2)C2=CCCCC[C@@]21C(=O)OC	·	0	·	-3	2	·
Cc1cc(Cl)ccc1NC(=O)COC(=O)c1cc([N+](=O)[O-])ccc1N1CCOCC1	0	-1	77*	2	6	79*
COc1ccc(Br)cc1CN(C)C(C)C(=O)Nc1cc([N+](=O)[O-])ccc1OC (stereo unspecified)	-2	0	54*	0	7	26
Cc1ccc(/C(O)=C2/C(=O)C(=O)N(c3ccccn3)C2c2ccc(F)cc2)cc1 (stereo unspecified)	0	2	0	0	4	·
CCc1ccc([C@H]2C[C@H]3[C@H]4C(=O)N(c5ccccc5)C(=O)[C@H]4CC(=O)[C@@H]3CN2S(=O)(=O)c2ccc(C)cc2)cc1	·	0	74*	4	17	13
